# Screens as filed in PubChem.
# Hits are enriched below; roughly 19% of the tested compounds scored in any of these assays.
# TDP1 cell noCPT – qHTS for Inhibitors of human tyrosyl-DNA phosphodiesterase 1 (TDP1): qHTS in cells in absence of CPT; DT40 Tdp1-/- hTDP1 cells, no CPT, ATP luminescence, 48 h; Potency, µM (top dose mostly 46.2 µM), inactives show at the top dose activity change, negative = growth inhibition, usual class: inhibitors; hit rate 15% among 420,000; further: potency means the concentration at half of the fitted maximal effect; nearly all actives have a fitted effect of over 55% in size
#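 Luminescent ATP content (CellTiter-Glo) served as the growth readout. Knockout chicken DT40 cells expressing human TDP1 were exposed to compounds without camptothecin for a minimum 48 hr at 37 °C.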
# HT1080NT lethal – qHTS for induction of synthetic lethality in tumor cells producing 2HG: qHTS for the HT-1080-NT fibrosarcoma cell line; HT-1080-NT fibrosarcoma viability, CellTiter-Glo ATP luminescence, 48 h; hit rate 1.6% among 360,000; AID 686970, 2013; Potency, µM (series often up to 46.1 µM), without a hit: at the highest dose activity, negative = less viability, actives largely listed as cytotoxic;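 further: NT is the 2HG producing partner of a matched IDH1 knockdown line; potency means the concentration at half of the fitted maximal effect; 0% = DMSO-treated cells and -100% = media-only wells without cells; nearly all actives have a fitted effect of over 55% in size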
#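 A 48-hour cytotoxicity screen used HT-1080-NT cells plated 2 hours before compound delivery. ATP-based CellTiter-Glo luminescence measured viability, normalized to DMSO and no-cell controls.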
# IL1B secr inh – qHTS for Inhibitors of Inflammasome Signaling: IL-1-beta AlphaLISA Primary Screen | hit rate 4.7% among 360,000 | THP-1 LPS/ATP IL-1B secretion, AlphaLISA, 16 h; stronger effect = lower value | activity change, % at 57.5 µM; in the data active means activity change below about -50%; inconclusive means mostly about -30% to -49%
#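 THP-1 cells pretreated 1 hr with compounds (up to 57.5 uM final), then stimulated with LPS (250 ng/mL final) plus ATP (1.25 mM final); secreted IL-1B measured by AlphaLISA after 16 hr, decreased signal indicating inhibition.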
# HT1080 IDH1KD tx – qHTS for induction of synthetic lethality in tumor cells producing 2HG: qHTS for the HT-1080-IDH1KD cell line; Potency, µM (doses to about 46.1 µM), for the others: top-dose activity, negative = toxicity, usual class: cytotoxic; HT-1080 IDH1 knockdown viability, ATP luminescence, 48 h; hit rate 2% among 360,000; AID 686971, 2013;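 further: potency means the concentration at half of the fitted maximal effect; 0% = DMSO wells and -100% = cell-free medium wells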
#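 In this qHTS, HT-1080 cells depleted of IDH1 are exposed for 48 h at 37 °C to compound titrations. Toxicity is scored from CellTiter-Glo luminescence, with DMSO as full viability and medium alone as none.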
# DT40 TDP1 CPT – qHTS for Inhibitors of human tyrosyl-DNA phosphodiesterase 1 (TDP1): qHTS in cells in presence of CPT. Potency, µM (titrated, usually from 46.2 µM), inactives show top-dose activity change, negative = growth inhibition, actives largely listed as inhibitors. chicken DT40 Tdp1-/-;hTDP1 cells + 20 nM CPT, ATP luminescence, 48 h. hit rate 12% among 420,000; further: potency means the concentration at half of the fitted maximal effect; nearly all actives have a fitted effect of over 55% in size
#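 Chicken DT40 Tdp1-/- cells stably complemented with human TDP1 were seeded at 400 cells/well in medium containing 20 nM camptothecin, exposed to pin-transferred compounds, and grown at 37 °C for at least 48 hr. Viability was read as ATP luminescence.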
# The depositor's hits bear a star; ? = inconclusive; . = not tested or not shown; ! = a repeat was not active; [ ] = another dose, or the depositor's remark. Unless noted, the call rests on the fitted dose curve; in most records, active means well fitted curve in the direction sought with a large enough effect; inconclusive means small, poorly fitted or top-dose-only effect, or another doubt; inactive means no such curve, though single readings can be large; an effect the other way counts as inactive or inconclusive. Unless noted, on the % scale 0 is the no-effect control and ±100 the full control effect.
SMILES,TDP1 cell noCPT,HT1080NT lethal,IL1B secr inh,HT1080 IDH1KD tx,DT40 TDP1 CPT
CC(=O)OCC(=O)[C@H]1CC[C@H]2[C@@H]3CC=C4C[C@@H](O)CC[C@]4(C)[C@H]3CC[C@]12C,-7%,27%,4,1%,?
Cc1cccc(C2=NN(c3ccc(Br)cc3)[C@@H](C(=O)N3CCOC3=O)[C@@H]2c2ccc([N+](=O)[O-])cc2)c1,?,-11%,-20,-21%,?
CC(C)CCOC(=O)c1c(N)n(CC2CCCO2)c2nc3ccccc3nc12 (centres undefined),21µM*,-17%,-65*,-8%,?
Nc1cc(Cl)c2nonc2c1[N+](=O)[O-],0.65µM*,7.3µM*,-102*,12µM*,0.73µM*
O=c1c2ccccc2nc(/C=C/c2ccccc2O)n1-c1ccc(Br)cc1,16µM*,.,.,.,?
COc1ccc2c(c1)CCc1c(C(=O)Nc3c(C)nn(Cc4ccccc4C)c3C)noc1-2,10µM*,.,.,.,23µM*
Cc1cccc(C)c1-n1nnnc1C(c1cccs1)N1CCC2(CC1)C(=O)NCN2c1ccccc1 (centres undefined),15µM*,?,-4,?,15µM*
CCOP(=O)(OCC)C(Nc1cc(Cl)cc(Cl)c1)c1cccc(O)c1 (centres undefined),?,-3%,?,-12%,?
Cc1ccc(-c2n[nH]c(=S)n2-c2ccccc2)cc1,?,11%,16,12%,14µM*!
COCCNC(=O)Cn1cc(/C=C2\C(=O)NC(=O)N(c3ccccc3F)C2=O)c2ccccc21,-2%,8%,37,2%,-19%
CC(C)C/C(=N/O)c1cn(C)c2ccccc12,-5%,-18%,11,-3%,-7%
COC(=O)CNC(=O)c1cn(CCC#N)nc1-c1ccc(F)cc1,6%,-1%,18,14%,8%
CCCNC(=O)c1cc2c(c(-c3cccc(-c4cc5ccccc5o4)c3)n1)[C@@H](CCO)N(C(=O)NC(C)C)C2,?,?,-11,?,?
O=C(/C=C/c1ccc(Cl)cc1)N[C@@]12CCC(=O)[C@@H]3Oc4c(O)ccc5c4[C@@]31CCN(CC1CC1)C2C5,10µM*,.,.,.,13µM*
CN1CCCCC1c1cccnc1 (centres undefined),-2%,.,.,.,-3%
COC(=O)C1=C(c2ccc3ccccc3c2)C[C@@H]2CC[C@H]1N2C(=O)NCCCOC(C)C,15µM*,-10%,7,0%,?
O=c1[nH]c(=S)n(CCC2=CCCCC2)c(O)c1C=NC1CCN(Cc2ccccc2)CC1,?,-5%,0,-4%,21µM*
CSCCC(c1nnnn1-c1ccc2c(c1)OCCO2)N1CCC2(CC1)C(=O)NCN2c1ccccc1 (centres undefined),?,-25%,0,?,?
CC(C)Nc1nc(NC(C)C)nc(N(C#N)CCOc2ccc(Cl)cc2Cl)n1,?,?,-13,?,18µM*
O=C1/C(=C\c2ccccc2)C[C@@]2(O)[C@H]3Cc4ccc(O)c5c4[C@@]2(CCN3CC2CC2)[C@@H]1O5,2.7µM*,.,.,.,2.4µM*
COc1cccc(C(C(=O)NCc2ccco2)N(Cc2ccco2)C(=O)Cn2nnc3ccccc32)c1 (centres undefined),?,-2%,-17,5%,?
COc1ccc(CNCC(=O)N2CCC3(CC2)OCCO3)cc1,-8%,15%,8,-5%,0%
CCOC(=O)[C@]12Cc3cc(C)ccc3[C@H]1N(C1CCCCC1)C(=O)c1cc(OC)ccc12,1µM*,2.9µM*,-111*,3.3µM*,1.2µM*
CCC(=O)Nc1ccc(C(=O)OCc2ccccc2Cl)cc1,?,3%,1,3%,?
Cc1ccccc1-n1c(/C=C/c2ccccc2F)nc2ccccc2c1=O,8.2µM*,.,.,.,21µM*
SMILES,TDP1 cell noCPT,HT1080NT lethal,IL1B secr inh,HT1080 IDH1KD tx,DT40 TDP1 CPT
O=C1Nc2ccc(Cl)cc2C(c2ccccc2Cl)=NC1O (centres undefined),-95%,.,.,.,?
O=C(NC(=O)c1c(F)cccc1F)Nc1ccc(Cl)c(Oc2ncc(C(F)(F)F)cc2Cl)c1,-20%,.,.,.,10%
COCCNC(=O)CN1C(=O)CN=C(c2ccccc2)c2ccccc21,2%,15%,15,11%,19%
CC(=Nc1ccc2c(c1)CCC2)c1c(O)n(-c2ccccc2)c(=O)[nH]c1=O,-2%,14%,9,22%,8%
CC(=NCc1ccco1)c1c(O)n(-c2ccccc2C)c(=O)[nH]c1=O,5%,11%,-7,-1%,2%
Cc1[nH]c2ccc(OC(F)(F)F)cc2c1CCNCc1ccc(Cl)cc1,15µM*,?,-97*,15µM*,26µM*
CCCC[C@H]1C(=O)O[C@H](C)[C@H](NC(=O)c2cccc(NC=O)c2OC)C(=O)O[C@@H](C)[C@@H]1OC(=O)CC(C)C,6.7µM*,.,.,.,?
CC(C(=O)Nc1ccc(Br)cc1C(=O)c1ccccc1)N1CCOCC1 (centres undefined),-19%,-4%,-19,-2%,-13%
CCC1(CC)C(=O)NC(=NCCc2c[nH]c3ccccc23)NC1=O,9%,6%,24,0%,-1%
Cc1c(C(=O)NCc2cccc(C(F)(F)F)c2)sc(=O)n1Cc1ccc(C(=O)N(C)C)cc1,15µM*,-1%,-16,0%,?
CCc1ccc(NC(=S)NC2CC3CCC(C2)N3Cc2ccco2)cc1 (centres undefined),23µM*,?,-4,?,18µM*
CCc1cccc(C)c1NC(=S)N1CC2CC(C1)c1cccc(=O)n1C2 (centres undefined),-16%,3%,38,0%,-14%
Cc1cc(-n2c(/C=C/c3cccs3)nc3ccccc3c2=O)ccc1Br,23µM*,.,.,.,15µM*
c1cncc(CNCCc2ccc3c(c2)OCO3)c1,-9%,10%,-6,1%,4%
COc1cc(C)c(C(=O)CC(=O)c2c(C)cc(OC)cc2C)c(C)c1,12µM*,-14%,131,?,15µM*
CCCCn1nnnc1C(c1ccc(OC)cc1)N1CCC2(CC1)C(=O)NCN2c1ccccc1 (centres undefined),?,?,-13,?,18µM*
CCOc1ccc2nc(NC(=O)c3cccn(Cc4ccccc4C)c3=O)sc2c1,2%,.,.,.,2%
C/C(N)=C(/C#N)C(=O)CSc1nc2cc(Cl)ccc2c(=O)n1-c1ccc(C)cc1,?,-11%,10,-10%,-6%
